Assay outcomes (PubChem BioAssay)
D1 agonist: agonists of human D1 dopamine receptor; P21728; HEK293 T-REx D1 cells, calcium flux, agonist mode; activation, % at 2 µM; 1% of 360,000 active; AID 504660; note: 0% is about no effect
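Agonism was scored from calcium flux recorded over 180 s (1 read/s) after pintool compound addition, following a 10-cycle baseline. Cells were inducible force-coupled HEK293 TREx D1, plated overnight at 30 C and loaded with no-wash calcium dye.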
TRHR ag: TRH receptor (human) agonism. 0.18% of 360,000 active. TRHR cells, calcium flux fluo-8, FDSS agonist mode. activation, % at 2 µM; note: 0% is about no effect
Target sequence (P34981 whole entry, looked up): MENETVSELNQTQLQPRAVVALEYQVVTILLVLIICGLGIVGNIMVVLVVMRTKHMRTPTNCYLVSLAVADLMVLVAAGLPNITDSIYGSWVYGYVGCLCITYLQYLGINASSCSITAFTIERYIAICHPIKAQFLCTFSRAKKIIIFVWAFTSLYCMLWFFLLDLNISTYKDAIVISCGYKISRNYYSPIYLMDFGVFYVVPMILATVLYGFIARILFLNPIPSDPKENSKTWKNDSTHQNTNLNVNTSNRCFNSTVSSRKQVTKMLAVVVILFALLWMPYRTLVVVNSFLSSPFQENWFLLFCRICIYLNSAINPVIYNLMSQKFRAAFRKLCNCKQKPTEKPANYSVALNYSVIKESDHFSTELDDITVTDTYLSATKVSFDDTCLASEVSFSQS
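Read-out: compound-evoked intracellular calcium rise in TRHR cells, fluo-8 dye, kinetic FDSS fluorescence at 1 s/cycle following a 10-cycle baseline. Cells cultured overnight before dye loading (30 min–1.5 h, RT).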
TRHR enhancer: allosteric enhancers of human TRH receptor; enhancement, % at 2 µM; AID 493056; TRHR cells, fluo-8 calcium fluorescence, EC20 TRH enhancement; P34981; 0.66% of 360,000 active; in the data active = enhancement above about 30%; note: 0% is about no effect
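TRHR-expressing cells loaded with fluo-8 calcium dye were read kinetically (ex 480/em 530) during compound addition, then stimulated with an EC20 of TRH (10 nM final). Enhancement of the Gq-mediated intracellular calcium response was scored.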
D1 PAM: potentiators of human D1 dopamine receptor | potentiation, % at 10 µM | AID 504651 | P21728 | 0.036% of 360,000 active | HEK293 TREx D1 cells, calcium flux, dopamine EC20 potentiation; in the data active = potentiation above about 30%; note: 0% is about no effect
D1 antag: human D1 dopamine receptor antagonism; P21728; 3.2% of 360,000 active; AID 504652; activity change, negative = inhibition, % at 10 µM; HEK293 TREx D1 cells, calcium flux, dopamine EC80; hits give low values; in the data active = activity change below about -30%; note: % is set by controls: 0 for no effect and ±100 for the full control effect
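Cells carrying a force-coupled, tetracycline-inducible human D1 receptor report calcium flux. Each well gets a 10 s baseline, compound with 180 s monitoring, then an EC80 dopamine stimulus with a second 180 s kinetic read.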
Numbers without * were called inactive; . = no result given; ! = not confirmed by another sample. Compounds with a hit are over-represented: about 4.6% of the library has one in this group of screens. Cut-off read from the data, not from the text of the source, unless noted: active = activation above about 30%; inactive = the rest.

SMILES	D1 agonist	TRHR ag	TRHR enhancer	D1 PAM	D1 antag
COc1ccccc1CCNC(=O)Cn1ccc2cc(S(=O)(=O)N3CCCC3)ccc21	7	0	-12	-9	-31*
COCCCNC(=S)N1CCN(c2nc(-c3ccc(F)cc3)cs2)CC1	8	-1	0	10	-4
CC(=O)Oc1cccc(-c2nc3ccccc3c(=O)o2)c1	0	0	-4	-2	1
Cc1cccc(Oc2nccc(C(F)(F)F)c2C(=O)Nc2ccc(F)cc2F)c1	3	0	5	3	-54*
COc1cccc(C(=O)Nc2ccc(Oc3cccc(C(F)(F)F)c3)nc2)c1	42*	-1	2	-4	-42*
COC(=O)Cn1cccc1C(=O)c1ccccc1	0	0	14	-10	-12
COc1ccc(NC(=O)CC2NCCNC2=O)c(OC)c1 (centres undefined)	0	0	-1	-3	2
C/C(=N\N=C(N)N)c1cccc(Cl)c1	5	1	2	-10	-47*
Cc1ccc(NC(=O)C(=O)NCc2ccc(/C=C(/C#N)C(=O)NCc3cccnc3)o2)cc1	13	-1	9	-11	-29
COc1ccc(/C=C(\C#N)c2nc(-c3cc(Cl)ccc3OC)cs2)cc1	8	-1	1	-2	19
Cc1ccc(S(=O)(=O)N(C)Cc2ccc(C(=O)N/N=C3\CC(=O)CC(C)(C)C3)cc2)cc1	-1	0	-1	-4	-42*
CCC(C)NC(=O)C1CCN(S(=O)(=O)c2cccc3nonc23)CC1 (centres undefined)	-3	0	31*	3	-3
O=[N+]([O-])c1cccc(S(=O)(=O)c2ccc(NCCOCCO)c([N+](=O)[O-])c2)c1	8	1	-11	-3	1
CC(=O)N1CCc2c(sc3nc(SCC(N)=O)n(-c4ccc(F)c(Cl)c4)c(=O)c23)C1	0	0	1	1	-4
CCOc1cc(/C=C2/SC(=S)N(Cc3ccccc3)C2=O)ccc1O	23	29	1	12	4
Cc1ccc(OCCCCn2c(CO)nc3ccccc32)cc1	14	0	5	-8	-37*
COCCCOc1ccnc(CS(=O)c2nc3ccccc3[nH]2)c1C (centres undefined)	2	0	-8	1	-4
Cc1ccc(NC(=O)c2c(C)oc3ncnc(N4CCCCC4)c23)c(C)c1	1	-1	8	0	-25
CCOc1ccc(CCNC(=O)CN2C(=O)COc3ccc(S(=O)(=O)N4CCOCC4)cc32)cc1	1	1	0	-6	-69*
O=C(CSCc1ccc(Cl)cc1)Nc1cccc(C(=O)O)c1	1	1	38*	4	-4
Cc1ccc(Nc2nc(-c3ccc(F)cc3)cs2)nc1	2	2	2	-6	-37*
COCCOC(=O)c1[nH]c2c(c1C)C(=O)CC(c1ccc(F)cc1)C2 (centres undefined)	64*	0	-3	-6	-7
O=C(c1cccn1-c1nnc(N2CCCCC2)s1)N1CCN(c2ccc(Cl)cc2)CC1	1	0	-1	-2	-11
NC[C@H](Cc1ccccc1)NCCCCC1CCCCC1	-4	0	2	-1	.
COc1ccc(C(=O)NCC(=O)OC(C(=O)Nc2cc(C(F)(F)F)ccc2Cl)c2ccccc2)cc1OC (centres undefined)	5	-1	2	-1	-16
SMILES	D1 agonist	TRHR ag	TRHR enhancer	D1 PAM	D1 antag
Cc1ccc(S(=O)(=O)Nc2nc3ccccc3nc2Nc2cccc(S(=O)(=O)N3CCCC3)c2)cc1	7	5	-11	-8	-39*
O=C(Nc1ccccc1F)c1oc2ccccc2c1NC(=O)c1c(F)cccc1F	4	0	-4	3	3
Cc1ccc(C2N3CC4(C)CN2CC(c2ccccc2)(C3)C4=O)cc1 (centres undefined)	1	1	1	-1	-7
Cc1c(C)n(Cc2ccc(Cl)cc2)c2ccc(C(=O)NCCN3CCOCC3)cc12	5	0	-1	-12	-38*
Cc1ccc(CN2CCC(CNC(=O)c3ccc(NC(=O)C4=CSCCO4)cc3)CC2)cc1	11	0	4	-6	-30*
O=C(c1ccccc1)N1N=C(C(F)(F)F)CC1(O)c1ccccc1 (centres undefined)	3	-2	38*	1	-14
CCOc1ccc(NC(=O)COc2ccc(C(=O)NCC3CCCO3)cc2OC)cc1 (centres undefined)	2	1	4	12	-37*
COc1ccc(NC(=O)CSc2nc(-c3ccccc3)cc(-c3cc(OC)c(OC)c(OC)c3)c2C#N)c(OC)c1	33*	1	-4	6	4
CCn1c(N2CCN(C(=S)NC)CC2)nc2ccccc21	2	0	22	-9	-32*
